Our source for the composite z-score and z-score values is PubChem BioAssay.

For test [1], the system named is XIP peptide (Xip251-270) binding. Put plainly: XIP fragment 251-270 binding compounds – biochemical, small-molecule microarray, fluorescence 635/667 nm, 0.1 µg/mL protein, primary screen (AID 1182). Conditions: fluorescent protein binding, 635 nm, higher = more signal, called active from +8 up or from −8 down.
For test [2], the system named is XIP peptide (Xip251-270). Put plainly: compounds binding XIP fragment 251-270 – biochemical, small-molecule microarray, fluorescence 635/667 nm, 0.5 µg/mL protein, primary screen (AID 1183). Particulars: fluorescence 635 nm, higher = more signal.
A short description of test [3]: blood-stage malaria parasite viability loss – strain 3D7, DAPI fluorescence, 100 nL, primary screen (AID 1184).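 Note: parasites grown inside human red blood cells in medium with human serum.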 Particulars: P. falciparum 3D7 growth, 3 d, higher = more signal.
Test [4] deals with Homeobox protein Hox-A13 (Mus musculus) (UniProt Q62424). Put plainly: disruptors of Hoxa13 oligonucleotide interaction – biochemical, fluorescence polarization, labeled oligonucleotide, primary screen (AID 1185). Conditions: Hoxa13:DNA binding, 15 min, higher = more signal, called active from +8 up or from −8 down.
A short description of test [5]: blockers of DNA damage checkpoint Chk1 activation – imaging, HeLa, hydroxyurea, phospho-Chk1 antibody, percent positive cells, primary screen (AID 1186). Conditions: hydroxyurea-induced phospho-Chk1 immunofluorescence imaging, higher = more signal.
The nature of test [6]: blockers of DNA damage checkpoint Chk1 activation – imaging, HeLa, hydroxyurea, phospho-Chk1 nuclear intensity, primary screen (AID 1187). Particulars: hydroxyurea-induced phospho-Chk1 immunofluorescence imaging, higher = more signal.

The structures appear in SMILES notation. The source made the active and inactive calls. Unless noted, the rule behind the calls is not given here.

Homeobox protein Hox-A13 (Mus musculus), sequence (Q62424 whole entry, looked up): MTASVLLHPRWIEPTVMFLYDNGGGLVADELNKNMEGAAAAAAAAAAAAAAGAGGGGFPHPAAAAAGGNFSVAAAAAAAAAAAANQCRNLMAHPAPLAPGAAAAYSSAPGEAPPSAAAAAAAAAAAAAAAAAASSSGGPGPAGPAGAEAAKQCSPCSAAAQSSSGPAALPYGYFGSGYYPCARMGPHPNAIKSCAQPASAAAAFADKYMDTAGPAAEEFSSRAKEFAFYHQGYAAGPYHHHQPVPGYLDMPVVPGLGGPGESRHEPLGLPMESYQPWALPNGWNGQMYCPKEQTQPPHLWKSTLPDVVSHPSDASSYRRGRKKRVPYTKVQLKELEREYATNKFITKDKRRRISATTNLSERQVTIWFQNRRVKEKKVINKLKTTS

With `COc1ccc([Si](C)(C)[C@@H]2[C@@H](CC(=O)N3CCC[C@H]3CO)O[C@]3(C(=O)N(c4ccccc4)c4ccccc43)[C@H]2C)cc1`, the results for the composite z-score in test [1] and in test [2] were -0.152 (inactive) and 0.591, respectively. For the same compound, the z-score in test [3] was -0.831; in test [4], -5.71 (inactive); in test [5], -0.845 (inactive); in test [6], -1.31 (inactive).

For the compound `COCCOC(=O)N1C(=O)[C@@]2(c3cc(C#Cc4ccc(OC)cc4)ccc31)[C@H](c1ccccc1OCCO)N1[C@H](c3ccccc3)[C@H](c3ccccc3)OC(=O)[C@H]1[C@@H]2C(=O)NC[C@H](O)c1ccccc1`, the composite z-score in test [1] is 0.159 (inactive); in test [2] it was 0.815. Also, the z-score in test [3] was -1.8; in test [4], -1.34 (inactive); in test [5], -0.203 (inactive); in test [6], -0.29 (inactive).

For `CN(C)CCCC[C@@H]1NC(=O)[C@H]2C[C@@H](C(=O)NCCCCCCN)[C@@H](c3ccc(O)cc3)N2C1=O`, the composite z-score was 1.38 (inactive) in test [1] and 0.785 in test [2]. Besides, the z-score in test [3] is -0.135; in test [4], -1.16 (inactive); in test [5], 0.323 (inactive); in test [6] it was 0.362 (inactive).

For `C=CC[C@@]1(C(=O)NCCN2CCOCC2)N=C(c2ccc(OCCCO)cc2)O[C@@H]1c1ccccc1N=[N+]=[N-]`, the values for the composite z-score in test [1] and in test [2] were 2.32 (inactive) and -0.0559, respectively. Moreover, the z-score in test [3] was -2.21; in test [4] it was -6.17 (inactive); in test [5], 0.003 (inactive); in test [6], -0.0928 (inactive).

Turning to `CN1C(=O)C2C=CC(C(O)c3ccccc3)N(N(c3ccccc3)c3ccccc3)C2C1=O` (configuration not stated), the composite z-score is -0.274 (inactive) in test [1] and -0.0284 in test [2]. The z-score in test [3] was 0.796; in test [4], -1.72 (inactive); in test [5], 0.812 (inactive); in test [6], 0.606 (inactive).

As for `CC(C)C(=C=CC[C@@H](O)c1ccc(OCCO)cc1)C[C@@H](O)c1ccccn1`, the results for the composite z-score in test [1] and in test [2] were 1.5 (inactive) and 0.198, respectively. The z-score is -0.278 in test [3], -5.14 (inactive) in test [4], -0.329 (inactive) in test [5] and -0.22 (inactive) in test [6].

Take `C=CCC(OC(C)=O)[C@@H]1[C@@H](N(Cc2ccc(-c3ccccc3)cc2)C(=O)c2ccc(-c3ccccc3)cc2)c2cc(OCCCO)ccc2N1C(=O)Cc1ccc2ccccc2c1` (some centres not stated): the composite z-score in test [1] was -0.313 (inactive); in test [2] it was -0.241. The z-score was 0.799 in test [3], -1.05 (inactive) in test [4], 0.321 (inactive) in test [5] and 0.392 (inactive) in test [6].

As to `COc1ccc(CCNC(=O)[C@@]2(C)c3ccccc3C(=O)N(C(C)C)[C@H]2c2ccc(CO)cc2)cc1`, the figures for the composite z-score in test [1] and in test [2] were -0.15 (inactive) and 0.388, respectively. The z-score in test [3] was -0.57; in test [4], -2.77 (inactive); in test [5] it was 0.0394 (inactive); in test [6], -0.33 (inactive).

Regarding `Cc1ccc(S[C@]2(C(=O)NCCCN(C)C)CC(=O)N(Cc3cc(C(F)(F)F)cc(C(F)(F)F)c3)[C@@H]2c2ccc(CO)cc2I)cc1`, the composite z-score in test [1] was -0.773 (inactive); in test [2], -0.878. Moreover, the z-score in test [3] is 0.227; in test [4], -3.31 (inactive); in test [5] it was 0.522 (inactive); in test [6], 0.201 (inactive).

`CC(C)C[C@@H]1NC(=O)[C@H](C(C)C)NC(=O)[C@@]23C(=O)N[C@@H](Cc4ccccc4)C2[C@H](C)[C@@]2(C)O[C@H]2C3/C=C/CC/C=C/CNC1=O` (some centres not stated): the composite z-score was 0.758 (inactive) in test [1] and 0.607 in test [2]. For the same compound, the z-score in test [3] was -1.4; in test [4], -6.99 (inactive); in test [5], 0.0132 (inactive); in test [6], 0.432 (inactive).

For the compound `CN(C)C(=O)[C@@]1(CCS(=O)(=O)c2ccccc2)COC(c2ccc(OCCCO)cc2)=N1`, the composite z-score is 0.551 (inactive) in test [1] and 0.299 in test [2]. Further, the z-score was -0.697 in test [3], -5.72 (inactive) in test [4], -0.0692 (inactive) in test [5] and -0.023 (inactive) in test [6].

Consider `O=C1N[C@@H](Cc2ccccc2)C(=O)N2[C@@H]1C[C@@H](C(=O)O)[C@H]2c1cccc(OCCO)c1`, for which the values for the composite z-score in test [1] and in test [2] were 0.779 (inactive) and 0.465, respectively. Also, the z-score in test [3] was 0.193; in test [4], -3.04 (inactive); in test [5], -0.22 (inactive); in test [6], 0.101 (inactive).

For the compound `COc1ccc(-c2cc3c(c(-c4ccc(Oc5ccccc5)cc4)n2)[Si](C(C)C)(C(C)C)OC3)cn1`, the composite z-score is -0.0527 (inactive) in test [1] and 0.0792 in test [2]. Also, the z-score was -1.34 in test [3], -1.79 (inactive) in test [4], -0.265 (inactive) in test [5] and 0.0655 (inactive) in test [6].

`C=C(COC)/C(=C/C[C@@H](OC(=O)c1ccncc1)c1ccc(CO)o1)c1cc(C(=O)OC)ccc1OC`: the composite z-score is 0.215 (inactive) in test [1] and 0.838 in test [2]. Moreover, the z-score in test [3] is -0.644; in test [4], -4.26 (inactive); in test [5], -0.255 (inactive); in test [6], -0.162 (inactive).

As to `O=C1[C@@]23C=C(Br)[C@H](C[C@@H]2CCOC3)[C@@]12CO2`, the composite z-score was 0.792 (inactive) in test [1] and -0.377 in test [2]. The z-score in test [3] is 1.37; in test [4] it was 0.0303 (inactive); in test [5] it was -0.259 (inactive); in test [6] it was -0.561 (inactive).

As for `COC(=O)[C@@]1(Cc2ccc(OC)cc2)[C@H]2c3cc(C(=O)N(C)C)n(C)c3C[C@H]2CN1C(=O)c1ccccc1`, the values for the composite z-score in test [1] and in test [2] were -0.0515 (inactive) and 0.764, respectively. For the same compound, the z-score in test [3] was -1.4; in test [4], -3.49 (inactive); in test [5], -0.0095 (inactive); in test [6] it was 0.0799 (inactive).

On to `CC(C)NC(=O)[C@@]1(c2ccc([N+](=O)[O-])cc2)CC(=O)N(C2CCCCC2)[C@@H]1c1ccc(CO)cc1I`, for which the composite z-score in test [1] is 0.46 (inactive); in test [2], 0.697. Besides, the z-score in test [3] was -1.63; in test [4], -4.64 (inactive); in test [5], 0.1 (inactive); in test [6], 0.635 (inactive).
